Max response data for 94 compounds are collected here from PubChem BioAssay AID2314 (National Center for Advancing Translational Sciences (NCATS), 2010).

The structures appear in SMILES notation. Hit rate of the full screen: of about 300,000 compounds, about 37,000 (12%) were called active. This is one part of a sample in which actives are shown more often than they occur. Values without a mark were called inactive. Cut-off read from the data, not from the text of the source: active = max response mostly above about 13% (no sharp cut-off); inactive = mostly below about 14%.

The nature of this assay: Cycloheximide Counterscreen for Small Molecule Inhibitors of Shiga Toxin. Note: read at 38.3 µM for the half of the compounds with a filed dose; 0% is about no effect. The conditions noted are these: cell reporter, cycloheximide protein synthesis inhibition counterscreen; hits give high values. In general terms: A counterscreen serves to expose hits that act by an unwanted route or on another target.
As for `O=C(O)CCCn1cc(NC(=O)COc2cccc(Cl)c2)cn1`, the max response was -1.65%. Under `Cc1ccc(-n2c(Cc3cccs3)nnc2SCC(=O)OC(C)C)cc1` stands 18.3%; under `O=C(NNS(=O)(=O)c1ccc(F)cc1)c1ccc([N+](=O)[O-])cc1Cl`, -3.45%; under `O=C(c1cn2ccccc2n1)N1CCc2c([nH]c3ccccc23)C1c1ccccn1` (centres undefined), 3.01%.

Regarding `CCOC(=O)c1ccc(CS(=O)c2ccc(Cl)cc2)o1` (centres undefined), the max response is 25.3% (active). As to `COc1ccc(CCNC(=O)c2ccco2)cc1`, the max response was 33% (active). Regarding `CC(=O)Oc1ccc2c(c1)C(=O)c1ccccc1C2=O`, the max response is 8.81%. Under `CCc1c(C)nc2cc(C)[nH]n2c1=O` stands -1.78%; under `Cc1cc(OCC(=O)NCC(O)c2ccccc2)c2c(C)c(C)c(=O)oc2c1` (centres undefined), 8.74%; under `Cc1cccc(NC(=S)NC(=O)c2ccc(Br)o2)c1`, 34.5% (active).

On to `CC(=O)Nc1ccc(S(=O)(=O)NCC(=O)OCc2cc(=O)oc3ccc4ccccc4c23)cc1`, for which the max response was -2.56%. Under `Cc1cc(-c2ccc(C)c(S(=O)(=O)NCCCN(Cc3ccccc3)C(C)C)c2)on1` stands -2.55%. Then `Cc1ccc(/C=C2\SC(=S)N(CCC(=O)Nc3ccc(O)cc3)C2=O)cc1`, with 0.318%; and `O=C(c1cc(-c2ccc(O)cc2)on1)N1CCCc2ccccc21`, with 32.9% (active); and `CCC(=O)N1CCCc2ccccc21`, with -1.65%. Then `O=C(NCc1ccccc1)C1=C[C@@H](c2ccc(C(F)(F)F)cc2)C[C@@H](OCc2ccc(CO)cc2)O1`, with 6.43%; and `Cc1nn(-c2ccccc2)c(CC(C)(C)C(=O)O)c1C(=O)O`, with -4%; and `COc1ccc2c(c1)c1nc3n(c(=O)c1n2CC(=O)Nc1ccccc1)CCS3`, with -2.14%. As to `COc1ccc(OC)c(-c2csc(-c3cccs3)n2)c1`, the max response was 30.2%. For `O=C(CSc1ncnc2c1oc1ccccc12)NC1CCCC1`, the max response is 13.3% (active). Under `CC1(C)c2[nH]c3ccccc3c2C[C@H]2C(=O)N(N)CC(=O)N21` stands -5.11%; under `O=C(CSCc1ccc(Cl)cc1)N1CCCCC1`, 44.9% (active); under `NC(=O)C1=C[C@@H](c2csc3ccccc23)C[C@@H](OCc2ccc(CO)cc2)O1`, -2.5%.

As to `O=C(CCc1ccccc1F)N1CCN(c2ccccc2)CC1`, the max response was 0.391%. Then `CN(CCc1ccccn1)C(=O)c1ccc(OC2CCN(Cc3ccccn3)CC2)cc1`, with 0.254%; and `COC(=O)C1=C(C)N(C)C(=O)NC1c1ccc([N+](=O)[O-])o1` (centres undefined), with -2.81%; and `O=C(Nc1ccc(F)c(Cl)c1)C1CCN(S(=O)(=O)c2cccnc2)CC1`, with -6.06%.

For the compound `CCN(C(=O)CN1C(=O)/C(=C/c2ccc(F)cc2)SC1=S)C1CCS(=O)(=O)C1` (centres undefined), the max response was -13.6%. As to `COc1ccc(Nc2nc(NCc3ccco3)nc(N/N=C/c3ccccc3Cl)n2)cc1`, the max response is 16.9% (active). Then `COc1ccc(N(C)C(=O)C2CCN(S(=O)(=O)c3cccc4nsnc34)CC2)cc1`, with -1.67%; and `Cc1ccc(C)c(NC(=O)c2ccc3nccnc3c2)c1`, with 5.91%. As to `COc1ccc(/C=N/NC(=O)Nc2ccc3nsnc3c2)c(OC)c1`, the max response was -1.93%.

As to `CCOc1ccc(C(=O)Nc2ccc(CN3CCOCC3)cc2)cc1Cl`, the max response is 6.5%. Consider `O=C(c1ccccc1)N1N=C(c2ccccc2O)CC1c1ccc(Br)cc1` (centres undefined), for which the max response was 3.47%. Then `CC(=O)O[C@H]1c2ccccc2-c2ccccc2[C@@H]1OC(C)=O`, with 0.95%; and `O=S(=O)(NCCCCCCNS(=O)(=O)c1c(F)cccc1F)c1ccc2c(c1)OCCO2`, with -6.04%. For the compound `Cc1cccc(-c2nnc(SCC(=O)O)n2Cc2ccccc2)c1`, the max response is -1.57%.

`Cc1nnc(OCC(=O)NCCC2=CCCCC2)c2ccccc12`: the max response was -1.88%. Then `CCOC(=O)CC1COCCN1C(=O)c1cc(COc2ccc(F)c(F)c2)on1` (centres undefined), with 38.7% (active); and `OCCNc1nc2ccccc2[nH]1`, with -3.17%; and `CC(=O)NCCc1ccc(S(=O)(=O)Nc2ccc(C)c(S(=O)(=O)N3CCOCC3)c2)cc1`, with -9.24%. Then `S=C(Nc1cccnc1)Nc1ccccn1`, with -1.56%; and `CC(C)c1cc(NCc2ccccn2)n2c(nc3ccccc32)c1C#N`, with 9.39%. Take `O=C(Nc1ccccc1)c1ccco1`: the max response is 18.8% (active). With `Cc1nn(C)cc1S(=O)(=O)N1CCN(c2ccc(F)cc2)CC1`, the max response was 11.1%. Regarding `Cn1c(=O)n(Cc2ccco2)c(=N)c2c3c(sc21)CCCC3`, the max response is -4.49%. Under `CC(=O)Nc1ccc(CC#N)cc1` stands -2.61%; under `COc1ccc2c(c1)C(SCC(=O)NCc1ccccc1)CC(C)(C)O2` (centres undefined), -3.58%; under `CCOC(=O)CN(C)Cc1c[nH]c2ccccc12`, 0.657%. Consider `O=C1CCC(C(=O)N2CCCCO2)CN1Cc1cccc(C(F)(F)F)c1` (centres undefined), for which the max response was 30% (active).

On to `Cc1cccc(C(=O)Nc2ccccc2-c2nnn(CC(=O)Nc3ccc4c(c3)OCCO4)n2)c1`, for which the max response was -4.9%. Then `CCc1ccc(Nc2nnc(SCC(=O)c3ccc4c(c3)NC(=O)CO4)s2)cc1`, with 20.5% (active). Take `O=c1oc2ccccc2cc1-c1csc(Nc2ccc(O)cc2)n1`: the max response was 46% (active). Under `CC(=O)c1ccc(N2CCN(CC(O)c3ccccc3)CC2)cc1` (centres undefined) stands 5.47%; under `COc1ccc(CNC(=O)CN(Cc2ccc(Cl)cc2)S(C)(=O)=O)cc1`, -2.61%; under `Cc1cc([N+](=O)[O-])ccc1NC(=O)c1ccc(NC(=O)C(C)C)cc1`, 5.74%. Then `Cc1ccc(S(=O)(=O)NCCC(=O)Nc2cccc(S(N)(=O)=O)c2)cc1C`, with -4.85%; and `Cc1cc(C)cc(NC(=O)CSCc2cnn(-c3ccccc3)c2-n2cccc2)c1`, with 16.3%.

For the compound `COC(=O)c1ccc(CSc2nc3cc(Cl)ccc3o2)cc1`, the max response is -2.59%. Then `COc1cccc(-c2nc3ccc(N4CCN(C)CC4)cc3[nH]2)c1`, with -9.87%; and `Cc1ccc(-c2noc(CN3CCN(Cc4ccccc4)CC3)n2)cc1`, with 9.63%; and `CCC(C)(C)c1ccc(OCC(=O)N(C)C)c(C(C)(C)CC)c1`, with -3.16%.

`CC(C)(C)OC(=O)N/N=C/c1cn(-c2ccccc2)nc1-c1cccnc1`: the max response is 17%. Under `CCCCOc1ccc(-c2nnc(-c3ccco3)o2)cc1` stands 28.1% (active). Then `COc1cc2nc(CN(C)Cc3ccc(F)cc3)[nH]c(=O)c2cc1OC`, with -2.34%; and `CCOC(=O)c1c(NC(=O)c2ccc(N3CCOCC3)c([N+](=O)[O-])c2)sc(C)c1C`, with 1.25%; and `O=C(NN1C(=O)C2C3C=CC(C4CC34)C2C1=O)c1ccc(Cl)cc1` (centres undefined), with 3.35%. Then `O=[N+]([O-])c1ccccc1Nc1ccc(O)cc1`, with -1.56%; and `S=C1NC(c2ccccc2)=NCN1c1ccc(Br)cc1`, with 11.3%; and `COc1ccc(C2CC(c3ccc([N+](=O)[O-])cc3)=NN2C(C)=O)cc1` (centres undefined), with 24.5% (active).

As for `Clc1ccc2nc(CSc3ccccc3)cn2c1`, the max response was 26.2% (active). Under `CC(CC(=O)Nc1ccc(F)cc1F)S(=O)(=O)c1ccc2c(c1)NC(=O)CO2` (centres undefined) stands 2.18%; under `CC(C)(C)c1ccc(C(=O)NCCn2c(N)c(C#N)c3nc4ccccc4nc32)cc1`, -4.74%; under `C=C1O[C@@](CO)(n2cnc3c(N)ncnc32)[C@H](O)[C@@H]1O`, 1.03%.

For the compound `COc1ccc(CCN2C(=O)CC(N3CCC(C(N)=O)CC3)C2=O)cc1OC` (centres undefined), the max response was 3.18%. Then `COc1ccc(-c2[nH]ncc2CN(Cc2nccn2C)C(C)C)cc1F`, with 0.417%; and `CC(=O)N1c2ccc(S(=O)(=O)N3CCC(C(=O)N4CCN(c5ccccc5)CC4)CC3)cc2CC1C` (centres undefined), with -2.01%; and `Cc1cc(=O)oc2c(C)c(OCC(=O)NCCN3CCOCC3)ccc12`, with 7.13%.

In the case of `Cn1cc(CNC(=O)c2ccc(OC3CCN(Cc4ccccn4)CC3)cc2)cn1`, the max response was 9.98%. Under `COC(=O)c1ccc(NC(=O)c2ccco2)cc1` stands 25.4% (active); under `COC(=O)c1sc2ncccc2c1OCc1ccc(Cl)cc1Cl`, 4.4%; under `Cc1ccc(Nc2ccc(C(N)=O)cc2[N+](=O)[O-])cc1`, 14.3% (active). Then `COCCSc1nnc(NC(=O)CCS(=O)(=O)Cc2ccccc2)s1`, with -1.53%; and `O=C1C(=O)N(CCN2CCOCC2)C(c2cccc(Cl)c2)/C1=C(/O)c1ccc2c(c1)OCO2` (centres undefined), with 1.71%. Under `COc1ccc(CCNC(=O)CCC(=O)NC2CCCCC2)cc1OC` stands -1.91%; under `O=C(Nc1ccc(F)c([N+](=O)[O-])c1)C1CC(=O)N(Cc2ccccc2)C1` (centres undefined), -3.3%.

Turning to `Nc1ccn(C2CC(O)C(CO)O2)c(=O)n1` (centres undefined), the max response is -1.51%.

With `CCCn1nc(C(=O)Nc2ccc3nc(C)sc3c2)c2ccccc2c1=O`, the max response is 2.94%.

For the compound `COc1ccc(-c2nn(-c3ccccc3)cc2/C=C\C(=O)N2CCOCC2)cc1[N+](=O)[O-]`, the max response is -1.53%. Under `O=C(NCCc1c[nH]c2ccccc12)c1cccc(Br)c1` stands 27.9% (active); under `O=S1(=O)CCN(Cc2ccccc2Cl)CC1`, -2.05%.

On to `O=C(COC(=O)c1ccc(N2CCCC2=O)cc1)c1ccc(OC(F)F)cc1`, for which the max response was 2.45%.

For `NNC(=O)COc1ccc(C2SCCS2)cc1`, the max response is 5.31%. Then `O=C(O)CC(c1ccccc1F)N1Cc2ccccc2C1=O` (centres undefined), with -3.84%.
